Source: PubChem (Sanford-Burnham Center for Chemical Genomics)
A selection: hits, their analogues and other compounds. The true share with any hit is near 31%.
CYP2C9 inhib – blocks human cytochrome P450 2C9; CYP2C9 Supersomes, luciferin-H conversion, luminescence; inhibition, % at 5 µM; 20% of 96,000 active;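 active means blocking of liver enzyme CYP2C9 beyond about 50% at 5 µM, limit read from the data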
Target sequence (P11712 whole entry, looked up): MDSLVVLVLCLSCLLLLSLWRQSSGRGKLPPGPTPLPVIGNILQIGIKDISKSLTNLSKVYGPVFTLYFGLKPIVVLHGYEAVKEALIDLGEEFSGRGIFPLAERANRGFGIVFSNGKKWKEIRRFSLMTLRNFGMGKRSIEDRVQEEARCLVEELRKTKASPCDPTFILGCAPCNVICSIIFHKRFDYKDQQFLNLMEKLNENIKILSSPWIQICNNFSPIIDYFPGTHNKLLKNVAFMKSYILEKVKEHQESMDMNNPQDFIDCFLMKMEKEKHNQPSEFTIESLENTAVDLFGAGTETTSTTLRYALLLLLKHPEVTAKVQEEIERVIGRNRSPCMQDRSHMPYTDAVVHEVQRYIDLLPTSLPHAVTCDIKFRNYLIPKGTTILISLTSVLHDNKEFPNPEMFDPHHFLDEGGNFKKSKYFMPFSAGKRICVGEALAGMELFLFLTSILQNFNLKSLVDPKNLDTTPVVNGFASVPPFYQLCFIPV
CYP2C19 inh – blocks human cytochrome P450 2C19. 21% of 96,000 active. inhibition, % at 5 µM. CYP2C19 Supersomes, luciferin-H EGE luminescence, 30 min. P33261. AID 778;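 active means CYP2C19 inhibition above a set limit at 5 µM in the primary screen, cut at about 50% in these data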;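 further: plate controls were negative control wells for no effect and 2.5 mM tranylcypromine positive control for full effect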
CYP2C19 activ – cytochrome P450 2C19 (human) activation | P33261 | recombinant CYP2C19, luciferin-H EGE luminescence; stronger effect = higher value; 0 = fully inhibited enzyme, 1 = untreated enzyme | activation factor at 5 µM | 96,000 tested, under 10 active;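 active means activation factor of at least 2 at 5 µM in the primary screen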;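 further: 0 = wells with 2.5 mM tranylcypromine and 1 = vehicle-only wells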
CYP2C9 activ – activators of human CYP2C9; 1.4% of 96,000 active; activation factor at 5 µM; P11712; AID 1024; recombinant CYP2C9, luciferin-H conversion, luminescence; stronger effect = higher value; factor 1 = untreated enzyme, 0 = blocked;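 active means activation factor of 2 or more for CYP2C9 at a 5 µM dose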;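 further: 0 = sulfaphenazole-blocked wells and 1 = vehicle-only wells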
* marks the source's active call; other numbers are inactive results.

SMILES | CYP2C9 inhib | CYP2C19 inh | CYP2C19 activ | CYP2C9 activ
O=C(Nc1ccc(Cc2ccncc2)cc1)C1CC1 | 89* | 84* | 0.2 | 0.1
COC(=O)COc1ccc(S(=O)(=O)Nc2ccc3c(c2)OCO3)cc1Cl | 70* | 98* | 0 | 0.3
Cc1ccc(Nc2ncccc2C(=O)NCc2cccs2)c(C)c1 | 29 | 23 | 0.8 | 0.7
O=C(Nc1ccc2c(c1)OCCO2)c1cc(-n2cnnc2)ccc1Cl | -20 | 0 | 1 | 1.2
NS(=O)(=O)c1ccc(CCNC(=O)COC(=O)C2CCCN2C(=O)c2cccs2)cc1 (configuration not stated) | 37 | 75* | 0.2 | 0.6
CCOc1cccc(C(=O)Nc2nnc(-c3ccco3)s2)c1 | -105 | 18 | 0.8 | 2.1*
COc1ccc(CCn2c(SCC(=O)Nc3cc(C)on3)nc3ccsc3c2=O)cc1OC | 60* | 54* | 0.5 | 0.4
CN1CCN(c2ncnc3c2[nH]c2ccc(F)cc23)CC1 | 9 | 10 | 0.9 | 0.9
COc1cc2c(cc1OC)-c1cc(N3CCCc4ccccc43)nc(=O)n1CC2 | 69* | 60* | 0.4 | 0.3
CCCC(c1nnnn1CC1CCCO1)N1CCN(c2cc(Cl)ccc2C)CC1 (configuration not stated) | 89* | 96* | 0 | 0.1
S=C(c1ccc2c(c1)OCO2)N1CCCCC1 | 38 | 94* | 0.1 | 0.6
Cc1cccc(OC(=O)c2cn(C)nc2C(F)(F)F)c1C | -5 | 34 | 0.7 | 1
CN1C(=S)SC(N(O)C(=O)NC2CCCCC2)C1(C)C (configuration not stated) | 24 | 8 | 0.9 | 0.8
CCn1cc(C2=NOC(C(=O)Nc3cc(C)nn3-c3ccccc3)C2)c(C)n1 (configuration not stated) | -8 | -12 | 1.1 | 1.1
CC(C)(Oc1ccc(Cl)cc1)C(=O)OCC(=O)N1CCCC1 | 10 | 28 | 0.7 | 0.9
CCc1nnc(NC(=O)CSc2nnc(-c3ccccc3O)n2-c2ccc(C)cc2C)s1 | 38 | 11 | 0.9 | 0.6
O=C(Nc1ccc(Cl)cc1)OCCn1nnnc1C(c1ccccc1)N1CCOCC1 (configuration not stated) | 65* | 35 | 0.7 | 0.4
CCOC(=O)CSc1cc(CS(=O)(=O)c2ccccc2)nc(-c2ccccc2)n1 | 54* | 81* | 0.2 | 0.5
Cc1cc(OC2CCCCC2)nc(-c2ccccc2O)n1 | 34 | 2 | 1 | 0.7
CC(C)Cn1cnc2c(c1=O)c1nc3ccccc3nc1n2Cc1ccc2c(c1)OCO2 | 50* | -2 | 1 | 0.5
O=C(c1ccccc1)c1cnc(Nc2ccccc2Cl)s1 | 48 | 54* | 0.5 | 0.5
COc1ccc(NC(=O)CSc2nccn2-c2ccccc2)cc1 | 69* | 86* | 0.1 | 0.3
O=C(c1cc2ccccc2oc1=O)N(Cc1ccccc1)C1CCS(=O)(=O)C1 (configuration not stated) | 13 | 9 | 0.9 | 0.9
COc1ccc(N(CC(=O)Nc2cc(C)on2)S(=O)(=O)c2cc(C)ccc2C)cc1 | 95* | 98* | 0 | 0
COc1cccc(NC(=O)N2CCCC2C(=O)NC2CC2)c1 (configuration not stated) | -29 | -12 | 1.1 | 1.3
SMILES | CYP2C9 inhib | CYP2C19 inh | CYP2C19 activ | CYP2C9 activ
O=C(c1ccc(CS(=O)(=O)c2ccccc2)o1)N1CCOCC1 | 23 | 18 | 0.8 | 0.8
COc1ccc(CCN(C(=O)C(F)(F)F)C(C(=O)NC2CCCC2)c2cccs2)cc1OC (configuration not stated) | 88* | 85* | 0.1 | 0.1
CCOC(=O)c1cnc(SCC(=O)c2ccccc2)nc1N | 25 | 78* | 0.2 | 0.8
COc1ccccc1N(C)S(=O)(=O)c1ccc(C(=O)NC(C)(C)C)cc1 | 73* | 27 | 0.7 | 0.3
CCc1[nH]nc2c1C(c1cccnc1)C(C#N)=C(N)O2 (configuration not stated) | -6 | -6 | 1.1 | 1.1
COC(=O)C(C)N1C(=O)S/C(=C\c2cc(C)n(-c3ccccn3)c2C)C1=O (configuration not stated) | 80* | 24 | 0.8 | 0.2
COc1ccccc1C(c1nnnn1CCc1ccccc1)N1CCCCCC1 (configuration not stated) | 38 | 15 | 0.8 | 0.6
Cc1cc(NCCCN)nc(-c2ccccc2O)n1 | 25 | 10 | 0.9 | 0.7
COc1ccc(OC)c(NC(=O)C2CCN(Cc3cnn(-c4ccccc4)c3-n3cccc3)CC2)c1 | 13 | 5 | 1 | 0.9
CNc1cnn(-c2ccc(C)cc2)c(=O)c1Cl | -7 | 4 | 1 | 1.1
FC(F)(F)c1ccccc1NC(=S)NN1CCOCC1 | -10 | 22 | 0.8 | 1.1
CCOc1ccccc1NC(=O)c1ccccc1-c1nc(-c2ccccc2OC)no1 | 63* | 39 | 0.6 | 0.4
COc1ccc(OC)c(S(=O)(=O)Nc2ccc(Oc3ccccc3)cc2)c1 | 82* | 97* | 0 | 0.2
CC1(c2ccccc2)NC(=O)N(CC(=O)Nc2ccc3c(c2)OCO3)C1=O (configuration not stated) | 87* | 33 | 0.7 | 0.1
Nc1nc(SCC(=O)Nc2ccccc2-c2ccccc2)n[nH]1 | 25 | 42 | 0.6 | 0.7
O=c1cc(N2CCCCC2)c(-c2ccccc2)nn1Cc1cccc(Cl)c1 | 20 | 27 | 0.7 | 0.8
Cc1cc(C)nc(SCC(=O)Nc2cc(C)on2)n1 | -10 | 35 | 0.6 | 1.1
O=C(CN1CCCCC1)Nc1cccc(-n2cnnn2)c1 | 0 | 35 | 0.7 | 1
COc1ccc(-c2noc(CCC(=O)N3CCN(Cc4ccccc4)CC3)n2)cc1 | 95* | 94* | 0.1 | 0
COc1ccc(NS(=O)(=O)c2ccc(OCC(=O)N3CCOCC3)cc2)cc1 | 13 | 20 | 0.8 | 0.9
CC1CCCCC1NC(=O)COn1nnc2ccc(Cl)cc21 (configuration not stated) | -85 | 98* | 0 | 1.9
NC(=O)c1ccccc1NC(=O)CS(=O)(=O)Cc1ccccc1 | 14 | 23 | 0.8 | 0.9
Cc1cc(C(=O)N2CCCc3ccccc32)no1 | -69 | 33 | 0.7 | 1.7
COc1ccc(NC(=S)NCCc2c[nH]c3ccc(OC)cc23)c(OC)c1 | 62* | 71* | 0.3 | 0.4
CC1(C)CC(=O)C(CC2=C(O)CC(C)(C)CC2=O)=C(O)C1 | 26 | 86* | 0.1 | 0.7
O=S(=O)(NCc1ccncc1)c1ccc(Br)s1 | 51* | 98* | 0 | 0.5
COC(=O)c1cccc(NC(=O)CCCOc2ccccc2)c1 | 59* | 80* | 0.2 | 0.4
Cc1ccc(C)c(S(=O)(=O)NCc2ccc(C(=O)N3CCCCC3C)cc2)c1 (configuration not stated) | -53 | 57* | 0.4 | 1.5
